Assay results reported in PubChem BioAssay (NCI).
The panel holds about 83,000 compounds, 20% with a hit somewhere; the sample as a whole holds those more often.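 The test compound was applied at a single concentration to cells in 96-well plates for 48 hours, and percent growth was recorded.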 Activity calls are given as the source filed them. How the source made its calls: active means growth percent below 10; inactive means the rest.

Columns and labels:
Assay in all cases: NCI-60 one-dose screen, 48 h (100 = growth as untreated, 0 = no growth, -100 = all killed)
Conditions in all cases: 10 µM
NCI-H23 lung = test system: NCI-H23 lung
NCI-H226 lung = test system: NCI-H226 lung
NCI-H322M lung = test system: NCI-H322M lung
HOP-62 NSCLC = test system: HOP-62 NSCLC
NCI-H460 lung = test system: NCI-H460 lung
NCI-H522 lung = test system: NCI-H522 lung
A549/ATCC NSCLC = test system: A549/ATCC NSCLC
786-0 renal = test system: 786-0 renal
COLO 205 colon = test system: COLO 205 colon

Measured: growth

C#CC(C(C)C)N(CCO)CCCC (stereo not drawn)
inactive: NCI-H23 lung 120% | NCI-H226 lung 96.6% | NCI-H322M lung 107% | HOP-62 NSCLC 98.8% | NCI-H460 lung 101% | NCI-H522 lung 107% | A549/ATCC NSCLC 95.8% | 786-0 renal 108% | COLO 205 colon 108%

Cc1cc(N2CCC(N3CCCC3)CC2)nc(/N=C(\N)Nc2ccc(Cl)c(Cl)c2)n1
active: NCI-H322M lung -30.6% | HOP-62 NSCLC -8.02% | NCI-H460 lung -67.8% | NCI-H522 lung -66.4% | A549/ATCC NSCLC -22.1% | 786-0 renal -54.3% | COLO 205 colon -82.3%
inactive: NCI-H23 lung 56.8% | NCI-H226 lung 84.6%

O=C(/C=C\c1ccc(O)cc1)c1ccccc1
active: NCI-H522 lung -31.4%
inactive: NCI-H23 lung 102% | NCI-H226 lung 107% | NCI-H322M lung 101% | HOP-62 NSCLC 110% | NCI-H460 lung 113% | A549/ATCC NSCLC 94.2% | 786-0 renal 97.8% | COLO 205 colon 98%

O=C(Nc1cccc(NC(=O)Nc2cc(C(F)(F)F)ccc2Cl)c1)Nc1cc(C(F)(F)F)ccc1Cl
inactive: NCI-H23 lung 20.4% | NCI-H226 lung 34.3% | NCI-H322M lung 38% | HOP-62 NSCLC 21.8% | A549/ATCC NSCLC 11.6% | 786-0 renal 51.7%
active: NCI-H460 lung 4.58% | NCI-H522 lung -27.7% | COLO 205 colon 1.37%

CC1CCC2C(C)(C)C3CC12CC1OC13C (stereo not drawn)
inactive: NCI-H23 lung 107% | NCI-H226 lung 99.1% | NCI-H322M lung 117% | HOP-62 NSCLC 109% | NCI-H460 lung 100% | NCI-H522 lung 91.7% | A549/ATCC NSCLC 110% | 786-0 renal 98% | COLO 205 colon 109%

Cc1ccccc1C1N=C2Oc3ccccc3C=C2C(=O)N1 (stereo not drawn)
inactive: NCI-H23 lung 48.7% | NCI-H322M lung 37.4% | HOP-62 NSCLC 33.3% | NCI-H460 lung 30.6% | A549/ATCC NSCLC 33.5% | 786-0 renal 37.8%
active: NCI-H226 lung 3.49% | NCI-H522 lung -32.7% | COLO 205 colon 0.577%

Cc1ccc(/C(C#N)=C/c2ccc3c(c2)OCO3)cc1
inactive: NCI-H23 lung 71.2% | NCI-H226 lung 85.9% | NCI-H322M lung 78.8% | HOP-62 NSCLC 78.2% | NCI-H460 lung 71.3% | NCI-H522 lung 51.4% | A549/ATCC NSCLC 57.5% | 786-0 renal 104% | COLO 205 colon 65.8%

NC(=O)NC(=O)c1ccc(Cl)cc1
inactive: NCI-H23 lung 103% | NCI-H226 lung 102% | NCI-H322M lung 94.3% | HOP-62 NSCLC 94.4% | NCI-H460 lung 108% | NCI-H522 lung 79.5% | A549/ATCC NSCLC 108% | 786-0 renal 99.6% | COLO 205 colon 105%

COc1cc2cc(c1Cl)N(C)C(=O)C[C@H](OC(=O)[C@H](C)N(C)C(C)=O)[C@]1(C)O[C@H]1[C@H](C)[C@@H]1C[C@@](O)(NC(=O)O1)[C@H](OC)C=C/C=C(\C)C2
inactive: NCI-H23 lung 31.1% | NCI-H322M lung 31.5% | HOP-62 NSCLC 14% | A549/ATCC NSCLC 38.3% | 786-0 renal 10.6%
active: NCI-H226 lung 3.37% | NCI-H460 lung 2.87% | NCI-H522 lung -60.8% | COLO 205 colon -51.3%

C#CC(C)(O)c1ccc(Cl)cc1 (stereo not drawn)
inactive: NCI-H23 lung 92.4% | NCI-H226 lung 78.2% | NCI-H322M lung 99.9% | HOP-62 NSCLC 84.6% | NCI-H460 lung 104% | NCI-H522 lung 91.4% | A549/ATCC NSCLC 99.2% | 786-0 renal 95.5% | COLO 205 colon 103%

CSC[C@H](NC(=O)COc1cccc2cnccc12)C(=O)NC(Cc1ccccc1)C(O)C(=O)N1CSC[C@H]1C(=O)NC(C)(C)C (stereo partly drawn)
inactive: NCI-H23 lung 106% | NCI-H226 lung 105% | NCI-H322M lung 95.7% | HOP-62 NSCLC 110% | NCI-H460 lung 125% | NCI-H522 lung 72.3% | A549/ATCC NSCLC 110% | 786-0 renal 80.3% | COLO 205 colon 106%

CNC(=O)c1ccccc1CC1(O)c2ccccc2Oc2ccccc21
inactive: NCI-H23 lung 71.5% | NCI-H226 lung 77% | NCI-H322M lung 51.8% | HOP-62 NSCLC 71.4% | NCI-H460 lung 33.7% | NCI-H522 lung 24.8% | A549/ATCC NSCLC 41.8% | 786-0 renal 74.8% | COLO 205 colon 38%

O=C1c2ccccc2C(=O)c2c1ccc(C(=O)O)c2[N+](=O)[O-]
inactive: NCI-H23 lung 101% | NCI-H226 lung 107% | NCI-H322M lung 105% | HOP-62 NSCLC 97.2% | NCI-H460 lung 109% | NCI-H522 lung 97% | A549/ATCC NSCLC 103% | 786-0 renal 106% | COLO 205 colon 108%

Cc1cc(/C=C/c2ccc3cc(N(C)C)ccc3[n+]2C)c(C)n1-c1ccccc1
active: NCI-H23 lung -6.43% | NCI-H226 lung -75.1% | NCI-H322M lung 2.15% | HOP-62 NSCLC -81.5% | NCI-H460 lung -64.8% | NCI-H522 lung -31.7% | A549/ATCC NSCLC -44.9% | 786-0 renal -15.9% | COLO 205 colon -79.5%

CC(=O)Nc1cccc(NC(C)=O)n1
inactive: NCI-H23 lung 128% | NCI-H226 lung 103% | NCI-H322M lung 104% | HOP-62 NSCLC 101% | NCI-H460 lung 104% | NCI-H522 lung 100% | A549/ATCC NSCLC 108% | 786-0 renal 101% | COLO 205 colon 123%

O=C(O)CCC(=O)OC(C1CO1)C(OC(=O)CCC(=O)O)C1CO1 (stereo not drawn)
inactive: NCI-H23 lung 102% | NCI-H226 lung 96.5% | NCI-H322M lung 112% | HOP-62 NSCLC 102% | NCI-H460 lung 103% | NCI-H522 lung 91% | A549/ATCC NSCLC 97.4% | 786-0 renal 103% | COLO 205 colon 99.9%

CC(=O)c1ccc2c(ccc3ccccc32)c1
inactive: NCI-H23 lung 102% | NCI-H226 lung 94% | NCI-H322M lung 105% | HOP-62 NSCLC 115% | NCI-H460 lung 101% | NCI-H522 lung 93.1% | A549/ATCC NSCLC 95.3% | 786-0 renal 91% | COLO 205 colon 111%

C=CC(O)CCC (stereo not drawn)
inactive: NCI-H23 lung 106% | NCI-H226 lung 115% | NCI-H322M lung 103% | HOP-62 NSCLC 110% | NCI-H460 lung 104% | NCI-H522 lung 99.6% | A549/ATCC NSCLC 91.5% | 786-0 renal 105% | COLO 205 colon 119%

OCc1ccc(-c2ccc(-c3ccc(CO)s3)o2)s1
active: NCI-H226 lung -23.9% | NCI-H460 lung -4.49%
inactive: NCI-H23 lung 47.5% | NCI-H322M lung 55.3% | HOP-62 NSCLC 67.1% | NCI-H522 lung 25.9% | A549/ATCC NSCLC 19.8% | 786-0 renal 30.2% | COLO 205 colon 13.1%

c1ccc(CN2COc3c(ccc4c3OCN(Cc3ccccc3)C4)C2)cc1
active: NCI-H226 lung -9.91% | NCI-H460 lung 9.51% | A549/ATCC NSCLC 6.93% | 786-0 renal -26%
inactive: NCI-H23 lung 29.9% | NCI-H322M lung 32.9% | HOP-62 NSCLC 26.2% | NCI-H522 lung 30.7% | COLO 205 colon 12.7%

Cc1cc(O)ccc1O
inactive: NCI-H23 lung 104% | NCI-H226 lung 96.1% | NCI-H322M lung 98.5% | HOP-62 NSCLC 89.8% | NCI-H460 lung 106% | NCI-H522 lung 82.9% | A549/ATCC NSCLC 108% | 786-0 renal 75.3% | COLO 205 colon 120%

C[C@@H](c1ccccc1)[C@@H](C(=O)O)c1ccccc1
inactive: NCI-H23 lung 100% | NCI-H226 lung 98.8% | NCI-H322M lung 97.5% | HOP-62 NSCLC 99.7% | NCI-H460 lung 104% | NCI-H522 lung 99.9% | A549/ATCC NSCLC 101% | 786-0 renal 99.5% | COLO 205 colon 107%

CN(C)/N=C/c1ccccc1O
inactive: NCI-H23 lung 113% | NCI-H226 lung 98.6% | NCI-H322M lung 89.7% | HOP-62 NSCLC 109% | NCI-H460 lung 100% | NCI-H522 lung 96.2% | A549/ATCC NSCLC 104% | 786-0 renal 92.8% | COLO 205 colon 112%

CC1=CC(=O)c2ccccc2C1=O
inactive: NCI-H23 lung 101% | NCI-H226 lung 101% | NCI-H322M lung 99.2% | HOP-62 NSCLC 105% | NCI-H460 lung 115% | NCI-H522 lung 114% | A549/ATCC NSCLC 94.1% | 786-0 renal 106% | COLO 205 colon 108%

COc1cc(C2NC(=O)C(C#N)=C(Nc3cccc(C)c3)S2)ccc1O (stereo not drawn)
inactive: NCI-H23 lung 103% | NCI-H226 lung 104% | NCI-H322M lung 106% | HOP-62 NSCLC 98.1% | NCI-H460 lung 99.5% | NCI-H522 lung 47.5% | A549/ATCC NSCLC 32.5% | 786-0 renal 105% | COLO 205 colon 119%

CNS(=O)(=O)c1ccc(Cl)c(Cl)c1
inactive: NCI-H23 lung 110% | NCI-H226 lung 86.4% | NCI-H322M lung 103% | HOP-62 NSCLC 82.3% | NCI-H460 lung 109% | NCI-H522 lung 97.8% | A549/ATCC NSCLC 104% | 786-0 renal 85.9% | COLO 205 colon 114%

CN(C)CCN(Cc1ccccc1)c1ccccc1
inactive: NCI-H23 lung 99.8% | NCI-H226 lung 109% | NCI-H322M lung 110% | HOP-62 NSCLC 107% | NCI-H460 lung 104% | NCI-H522 lung 104% | A549/ATCC NSCLC 106% | 786-0 renal 105% | COLO 205 colon 118%

CCCCCCCCCCC(C)Br (stereo not drawn)
inactive: NCI-H23 lung 102% | NCI-H226 lung 101% | NCI-H322M lung 94.5% | HOP-62 NSCLC 119% | NCI-H460 lung 113% | NCI-H522 lung 104% | A549/ATCC NSCLC 97.1% | 786-0 renal 97% | COLO 205 colon 110%

S=c1sc2ccccc2n1CN1CCCCC1
inactive: NCI-H23 lung 95.9% | NCI-H226 lung 92.9% | NCI-H322M lung 99.1% | HOP-62 NSCLC 89.7% | NCI-H460 lung 102% | NCI-H522 lung 82.3% | A549/ATCC NSCLC 99.2% | 786-0 renal 105% | COLO 205 colon 103%

O=[N+]([O-])c1ccc(O)c(S(=O)(=O)O)c1
inactive: NCI-H23 lung 103% | NCI-H226 lung 102% | NCI-H322M lung 126% | HOP-62 NSCLC 101% | NCI-H460 lung 109% | NCI-H522 lung 104% | A549/ATCC NSCLC 106% | 786-0 renal 104% | COLO 205 colon 122%

CC1(C(=O)O)NC(C(=O)O)Cc2c1[nH]c1ccccc21 (stereo not drawn)
inactive: NCI-H23 lung 101% | NCI-H226 lung 93.8% | NCI-H322M lung 91.5% | HOP-62 NSCLC 102% | NCI-H460 lung 105% | NCI-H522 lung 92.6% | A549/ATCC NSCLC 101% | 786-0 renal 104% | COLO 205 colon 104%

Oc1ccc2c(c1)OCC1(O)Cc3cc(O)c(O)cc3C21 (stereo not drawn)
inactive: NCI-H23 lung 86.9% | NCI-H226 lung 98.2% | NCI-H322M lung 103% | HOP-62 NSCLC 82.2% | NCI-H460 lung 112% | A549/ATCC NSCLC 93.7% | 786-0 renal 95.2% | COLO 205 colon 165%
active: NCI-H522 lung -34.1%
